# Results: PubChem BioAssay (Tox21)
# Inconclusive results are not listed. Where a call stands in place of a potency, no number is given. Activity calls are given as the source filed them. The call rests on the fitted dose curve; in most records, active means well fitted activation curve with a large enough effect in the signal ratio in the repeat runs (not every such curve was filed as active); inconclusive means weak or mixed curves; inactive means flat fitted curve, though single readings scatter; the % refers to the signal ratio.
# Test: p53 small molecule agonists, cell-based qHTS assay (AID 1963582)
# Settings: HCT-116 p53RE-bla reporter, beta-lactamase FRET ratio, 16 h; series mostly up to 66 µM
# Source text: National Center for Advancing Translational Sciences [NCATS]
# Division of Preclinical Innovation [DPI]
# U.S. Environmental Protection Agency [EPA]
# National Institutes of Environmental Health Sciences [NIEHS]
# National Toxicology Program [NTP]
# U.S. Food and Drug Administration [FDA]
# p53, a tumor suppressor protein, is activated following cellular insult, including DNA damage and other cellular stresses. The activation of p53 regulates cell fate by inducing DNA repair, cell cycle arrest, apoptosis, or cellular senescence. The activation of p53, therefore, is a good indicator of DNA damage and other cellular stresses. […] The activation of the reporter gene under culture conditions can be detected by fluorescence intensity. This cell line was used to screen the Tox21 10K compound library in a 1536-well plate format and to identify agonists that activate the p53 signaling pathway.
# Tox21 Assay Protocol Summary:
# The p53RE-bla cells were dispensed at 4,000 cells/5 ul/well in 1536-well black wall/clear bottom plates using a Multidrop dispenser. After the assay plates were incubated at a 37 C/5% CO2 incubator for 5 hours, 23 nL of compounds dissolved in DMSO, positive controls or DMSO only was transferred to the assay plate by a pin tool. The plates were incubated at 37 C for 16 hours. After 1 uL of LiveBLAzerTM B/G FRET substrate was added using a Flying Reagent Dispenser, the plates were incubated at room temperature for 2 hours, and fluorescence intensity was measured by an Envision plate reader.
row,Compound,Potency
1,COC(=O)CCC(=O)O,inactive
2,Cc1ccc(C(=O)O)cc1,inactive
3,CC1(C)[C@H]2CC[C@](C)(C2)[C@H]1O,inactive
4,CC/C=C\CCOC(=O)C(C)C,inactive
5,C=C(C)C(=O)NCCC[N+](C)(C)C,inactive
6,C=CC(=O)NC(C)C,inactive
7,C=C[Si](OC(=C)C)(OC(=C)C)OC(=C)C,inactive
8,CCOC(/C=C(\C)CCC=C(C)C)OCC,inactive
9,COC(/C=C(\C)CCC=C(C)C)OC,inactive
10,CC1CCCC(=O)C1=O (stereo not given),inactive
11,CC(=O)SC[C@@H](C)C(=O)N1CCC[C@H]1C(=O)N[C@@H](Cc1ccccc1)C(=O)O,inactive
12,O=C1OC(CN2CCOCC2)CN1/N=C/c1ccc([N+](=O)[O-])o1 (stereo not given),inactive
13,CN1[C@@H]2CC[C@H]1CC(NC(=O)n1c(=O)[nH]c3ccccc31)C2 (stereo not given in full),inactive
14,CCN(CC#N)c1cccc(C)c1,inactive
15,COc1ccc2cccc(CCNC(C)=O)c2c1,inactive
16,CC(C)(C)NC(N)=O,inactive
17,Cc1ccc(N)cc1[N+](=O)[O-],inactive
18,CC[C@H](C)[C@H](N)C(=O)O,inactive
19,CCO[Si](OCC)(OCC)c1ccccc1,inactive
20,CC(=O)OCCCc1ccccc1,inactive

row,Compound,Potency
1,O=S(O)CO,inactive
2,O=C(OCCOCCO)c1ccccc1Nc1cccc(C(F)(F)F)c1,inactive
3,COc1ccccc1N=Nc1c(S(=O)(=O)O)cc2cc(S(=O)(=O)O)cc(NC(C)=O)c2c1O,inactive
4,CC/C=C\CCOC(=O)CC,inactive
5,Cc1ccccc1S(=O)(=O)O,inactive
6,COc1cc(/C=C/C(=O)O[C@H]2CC[C@]34C[C@]35CC[C@]3(C)[C@@H]([C@H](C)CCC=C(C)C)CC[C@@]3(C)[C@@H]5CC[C@H]4C2(C)C)ccc1O,inactive
7,CCCN[C@H]1CCc2nc(N)sc2C1,inactive
8,C=C(C)[C@@H]1CCC2=CC(=O)C[C@@H](C)[C@]2(C)C1,inactive
9,CC(C)CCOCCC(C)C,inactive
10,CC(C)(c1cc(Br)c(OCC(Br)CBr)c(Br)c1)c1cc(Br)c(OCC(Br)CBr)c(Br)c1 (stereo not given),inactive
11,OCc1ccccc1O,inactive
12,C1CN(CCOCCN2CCOCC2)CCO1,inactive
13,Nc1nc(=O)n([C@@H]2O[C@H](CO)[C@@H](O)[C@@H]2F)cc1I,inactive
14,Nc1cc([N+](=O)[O-])ccc1Cl,inactive
15,CN1CCc2cccc3c2[C@H]1Cc1ccc(O)c(O)c1-3,inactive
16,CCOC(=O)CC(C(C)=O)C(C)=O,inactive
17,CCCCN(CCCC)CCCCCCN(CCCC)CCCC,inactive
18,CC1(C)O[C@H]2CC(=O)OC[C@]23[C@H]2CC[C@@]4(C)[C@H](c5ccoc5)OC(=O)[C@H]5O[C@]54[C@]2(C)C(=O)C[C@@H]13,inactive
19,O=c1[nH]c(=O)c2ccccc2o1,inactive
20,CCN(CC)CCN,inactive
